From PubChem BioAssay (Tox21)
The source made the active and inactive calls. A call without a number means that no potency is given here. Calls come from the whole dose curve; as a rule, active = well fitted curve in the direction sought with a large enough effect in the repeat runs; inconclusive = weak or mixed curves; inactive = flat fitted curve, though single readings scatter. Starred links: 1 amine or outer side, 2 acyl side, 3 side chain; linkers in the order of their positions; H or OH if unused. Positions of bridges follow the written chain, without caps; N, C: chain ends. Non-standard residues stand in square brackets, D forms with d. Residues, ends and D or L forms follow the SMILES beside them. Chains are numbered I, II in the order given. Actinocin(9to1) = Cc1c2oc3c(C)ccc(C(=O)[*:1])c3nc-2c(C(=O)[*:2])c(N)c1=O; NMeV = CN[C@H](C(=O)O)C(C)C; Sar = CNCC(=O)O

Assay: qHTS assay to test for compound auto fluorescence at 535 nm (green) in HepG2 cells (AID 720675)
Conditions: green autofluorescence 485/535 nm, 1 h; series mostly up to 91.3 µM
Tags give direction and shape of the fitted curve or compound fluorescence and quenching.

| SMILES | Potency |
| --- | --- |
| CC1=CC(=O)c2ccccc2C1=O | inactive |
| CCc1ccc(C(c2ccc(CC)cc2)C(Cl)Cl)cc1 | inactive |
| NCCO | inactive |
| COc1cc(C(=S)N2CCOCC2)ccc1O | inactive |
| Cc1cc(Cc2cc(C)cc(C(C)(C)C)c2O)c(O)c(C(C)(C)C)c1 | inactive |
| Nc1cc(S(=O)(=O)O)cc2cc(S(=O)(=O)O)cc(O)c12 | inactive |
| Cc1cc(C2(c3cc(C)c(O)cc3C)OS(=O)(=O)c3ccccc32)c(C)cc1O | inactive |
| CC(=O)N[C@@H](CS)C(=O)O | inactive |
| CC[C@@H](N)CO | inactive |
| COC(=O)[C@H]1[C@H]2C[C@@H]3c4[nH]c5cc(OC)ccc5c4CCN3C[C@H]2C[C@@H](OC(=O)c2cc(OC)c(OC)c(OC)c2)[C@@H]1OC | inactive |
| CC(C)(C)c1ccccc1 | inactive |
| Cc1ccnc2c1NC(=O)c1cccnc1N2C1CC1 | inactive |
| CCOC(=O)C(C)C(C)=O (stereo not drawn) | inactive |
| O=Cc1ccc(Cl)cc1 | inactive |
| O=S(=O)(O)c1ccc2nc(-c3ccccc3)[nH]c2c1 | inactive |
| CCN(CC)c1ccc2c(C)cc(=O)oc2c1 | inactive |
| CC(=O)C1=C(C)[C@@H]2C[C@@]3(C1)[C@H](C)CC[C@H]3C2(C)C | inactive |
| CCCC(=O)c1ccccc1 | inactive |
| COC(c1ccccc1)(c1ccccc1)[C@H](Oc1nc(C)cc(C)n1)C(=O)O | inactive |

| SMILES | Potency |
| --- | --- |
| Cc1cccc2n[nH]nc12 | inactive |
| Oc1c(Cl)cc(Cl)c(Cl)c1Cc1c(O)c(Cl)cc(Cl)c1Cl | inactive |
| Cc1scc2c1N(C(=O)CN1CCN(C)CC1)c1ccccc1NC2=O | inactive |
| CCN(CC)C(=O)Nc1ccc(OCC(O)CNC(C)(C)C)c(C(C)=O)c1 (stereo not drawn) | inactive |
| CC[C@H]1CN2CCc3cc(OC)c(OC)cc3[C@@H]2C[C@@H]1C[C@H]1NCCc2cc(OC)c(OC)cc21 | inactive |
| OCCOCCN1CCN(C(c2ccccc2)c2ccc(Cl)cc2)CC1 (stereo not drawn) | inactive |
| Cc1cc(C(C)(C)C)c(O)c(C(C)(C)C)c1 | inactive |
| CC(=O)CC(C)=O | inactive |
| NC(Cc1ccc(Cl)cc1)C(=O)O (stereo not drawn) | inactive |
| CC1=C(C=O)C(C)(C)CC=C1 | inactive |
| CCCCOCCOC(=O)c1ccccc1C(=O)OCCOCCCC | inactive |
| CCCCC/C=C/CC1CC(=O)OC1=O (stereo not drawn) | inactive |
| O=C(O)c1cn(-c2ccc(F)cc2)c2cc(N3CCNCC3)c(F)cc2c1=O | inactive |
| C=C(C)C(=O)O | inactive |
| CC(C(O)c1ccc(O)cc1)N1CCC(Cc2ccccc2)CC1 (stereo not drawn) | inactive |
| Cc1c2oc3c(C)ccc(C(=O)N[C@@H]4C(=O)N[C@H](C(C)C)C(=O)N5CCC[C@H]5C(=O)N(C)CC(=O)N(C)[C@@H](C(C)C)C(=O)O[C@@H]4C)c3nc-2c(C(=O)N[C@@H]2C(=O)N[C@H](C(C)C)C(=O)N3CCC[C@H]3C(=O)N(C)CC(=O)N(C)[C@@H](C(C)C)C(=O)O[C@@H]2C)c(N)c1=O (I: T[dV]P[Sar][NMeV] / II: T[dV]P[Sar][NMeV]; ester I:1-I:C, II:1-II:C; linker I:N-II:N via Actinocin(9to1)) | inactive |
| C=CS(=O)(=O)O | inactive |
| O=c1n(CC2CO2)c(=O)n(CC2CO2)c(=O)n1CC1CO1 (stereo not drawn) | inactive |

Assay: qHTS assay to test for compound auto fluorescence at 460 nm (blue) in HEK293 cells (AID 720678); note: potency is the fitted concentration of half-maximal effect
Conditions: blue autofluorescence 405/460 nm; series mostly up to 91.3 µM
Procedure, shortened: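 Blue-channel (Ex/Em 405/460 nm) intensity measured in HEK293 cultures after overnight compound exposure at 37C; signal expressed relative to triamterene. Cells plated 2,000 per well in 10% dialyzed FBS medium and allowed 4-5 hr to attach.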

| SMILES | Potency |
| --- | --- |
| CC1=CC(=O)c2ccccc2C1=O | inactive |
| CCc1ccc(C(c2ccc(CC)cc2)C(Cl)Cl)cc1 | inactive |
| NCCO | inactive |
| COc1cc(C(=S)N2CCOCC2)ccc1O | inactive |
| Cc1cc(Cc2cc(C)cc(C(C)(C)C)c2O)c(O)c(C(C)(C)C)c1 | inactive |
| Cc1cc(C2(c3cc(C)c(O)cc3C)OS(=O)(=O)c3ccccc32)c(C)cc1O | inactive |
| CC(=O)N[C@@H](CS)C(=O)O | inactive |
| CC[C@@H](N)CO | inactive |
| COC(=O)[C@H]1[C@H]2C[C@@H]3c4[nH]c5cc(OC)ccc5c4CCN3C[C@H]2C[C@@H](OC(=O)c2cc(OC)c(OC)c(OC)c2)[C@@H]1OC | inactive |
| CC(C)(C)c1ccccc1 | inactive |
| Cc1ccnc2c1NC(=O)c1cccnc1N2C1CC1 | inactive |
| CCOC(=O)C(C)C(C)=O (stereo not drawn) | inactive |
| O=Cc1ccc(Cl)cc1 | inactive |
| O=S(=O)(O)c1ccc2nc(-c3ccccc3)[nH]c2c1 | inactive |
| CCN(CC)c1ccc2c(C)cc(=O)oc2c1 | 39.8 µM [fluorescent] (active) |
| CC(=O)C1=C(C)[C@@H]2C[C@@]3(C1)[C@H](C)CC[C@H]3C2(C)C | inactive |
| CCCC(=O)c1ccccc1 | inactive |
| COC(c1ccccc1)(c1ccccc1)[C@H](Oc1nc(C)cc(C)n1)C(=O)O | inactive |

| SMILES | Potency |
| --- | --- |
| Cc1cccc2n[nH]nc12 | inactive |
| Oc1c(Cl)cc(Cl)c(Cl)c1Cc1c(O)c(Cl)cc(Cl)c1Cl | inactive |
| Cc1scc2c1N(C(=O)CN1CCN(C)CC1)c1ccccc1NC2=O | inactive |
| CCN(CC)C(=O)Nc1ccc(OCC(O)CNC(C)(C)C)c(C(C)=O)c1 (stereo not drawn) | inactive |
| CC[C@H]1CN2CCc3cc(OC)c(OC)cc3[C@@H]2C[C@@H]1C[C@H]1NCCc2cc(OC)c(OC)cc21 | inactive |
| OCCOCCN1CCN(C(c2ccccc2)c2ccc(Cl)cc2)CC1 (stereo not drawn) | inactive |
| Cc1cc(C(C)(C)C)c(O)c(C(C)(C)C)c1 | inactive |
| CC(=O)CC(C)=O | inactive |
| NC(Cc1ccc(Cl)cc1)C(=O)O (stereo not drawn) | inactive |
| CC1=C(C=O)C(C)(C)CC=C1 | inactive |
| CCCCOCCOC(=O)c1ccccc1C(=O)OCCOCCCC | inactive |
| CCCCC/C=C/CC1CC(=O)OC1=O (stereo not drawn) | inactive |
| O=C(O)c1cn(-c2ccc(F)cc2)c2cc(N3CCNCC3)c(F)cc2c1=O | inactive |
| C=C(C)C(=O)O | inactive |
| CC(C(O)c1ccc(O)cc1)N1CCC(Cc2ccccc2)CC1 (stereo not drawn) | inactive |
| Cc1c2oc3c(C)ccc(C(=O)N[C@@H]4C(=O)N[C@H](C(C)C)C(=O)N5CCC[C@H]5C(=O)N(C)CC(=O)N(C)[C@@H](C(C)C)C(=O)O[C@@H]4C)c3nc-2c(C(=O)N[C@@H]2C(=O)N[C@H](C(C)C)C(=O)N3CCC[C@H]3C(=O)N(C)CC(=O)N(C)[C@@H](C(C)C)C(=O)O[C@@H]2C)c(N)c1=O (I: T[dV]P[Sar][NMeV] / II: T[dV]P[Sar][NMeV]; ester I:1-I:C, II:1-II:C; linker I:N-II:N via Actinocin(9to1)) | inactive |
| C=CS(=O)(=O)O | inactive |
| O=c1n(CC2CO2)c(=O)n(CC2CO2)c(=O)n1CC1CO1 (stereo not drawn) | inactive |
